From PubChem BioAssay AID504430 (National Center for Advancing Translational Sciences (NCATS), 2011)
The list shows a part of the results. Active and inactive are the calls of the source.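 Rule for the calls: active = compounds that block the splicing kinase Clk1 enough to give a fitted half-inhibition concentration; inactive = the rest.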

target: Dual specificity protein kinase CLK1 (Homo sapiens) (UniProt P49759); assay: Kinase Inhibition Study on Inhibitors of CDC-like Kinase 1 (Reaction Biology data); conditions: recombinant Clk1 kinase assay, 10 uM ATP
Text: NIH Molecular Libraries Probe Production Centers Network [MLPCN] NIH Chemical Genomics Center [NCGC] MLPCN Grant: 1R03MH084827-01 Assay Submitter (PI): Tom Misteli NCGC Assay Overview: Alternative splicing of pre-mRNAs plays a major role in the regulation of eukaryotic gene expression. Alternative splicing is now thought to be one of the primary reasons for the complexity of higher organisms leading to an average of three protein isoforms per gene. Aberrant splicing can lead to a number of diseases and is known to play a role in rare genetic diseases such as progeria syndrome. Hutchinson-Gilford Progeria Syndrome (HGPS) is a pediatric premature aging disease caused by a spontaneous mutation in the lamin A/C (LMNA) gene due to a single point mutation in the lamin A gene effecting 1 in 4 million people. To identify both specific splicing modulators of the lamin A gene as well as general splicing modulators, a cell-based HTS assay was developed using a minigene reporter system (AIDs, 1459 & 1487). […] This AID summarizes the characterization of lead compounds in Clk1.
All kinase reactions were performed using 10 uM ATP in the assay. 100% activity was taken from kinase reactions with DMSO alone (the vehicle used for compound stock solutions).

Sequence of Dual specificity protein kinase CLK1 (Homo sapiens) (P49759 whole entry, looked up, canonical isoform): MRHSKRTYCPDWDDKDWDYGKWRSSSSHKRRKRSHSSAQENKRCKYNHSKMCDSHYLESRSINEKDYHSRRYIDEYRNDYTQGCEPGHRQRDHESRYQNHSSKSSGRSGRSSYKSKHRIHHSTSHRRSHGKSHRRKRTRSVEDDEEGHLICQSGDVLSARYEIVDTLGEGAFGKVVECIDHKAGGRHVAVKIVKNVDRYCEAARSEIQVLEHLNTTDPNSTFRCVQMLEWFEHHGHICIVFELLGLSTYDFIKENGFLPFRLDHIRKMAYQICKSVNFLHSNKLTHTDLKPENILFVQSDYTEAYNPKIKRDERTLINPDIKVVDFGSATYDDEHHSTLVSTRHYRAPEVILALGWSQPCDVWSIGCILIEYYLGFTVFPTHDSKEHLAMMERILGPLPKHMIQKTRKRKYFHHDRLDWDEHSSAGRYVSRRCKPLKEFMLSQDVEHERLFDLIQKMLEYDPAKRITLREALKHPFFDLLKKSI

Potency, active:
CC(Nc1ncnc2ccc(-c3ccc4c(c3)OCO4)cc12)c1ccco1 (stereo not drawn) 5.75 µM, c1nc(N2CCOCC2)c2cc(-c3ccc4c(c3)OCO4)ccc2n1 1.11 µM, CN(Cc1cncn1C)c1ncnc2ccc(-c3ccc4c(c3)OCO4)cc12 2.8 µM
